Bioassay records as filed in PubChem.
APP 5'UTR act = activates APP 5'UTR luciferase reporter. SH-SY5Y APP 5'UTR luciferase reporter, luminescence; zero percent = DMSO vehicle wells. activation, % at 2 µM. 1% of 190,000 active. AID 1276;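 active = activation above a set limit, based on mean plus 3 SD of controls, cut at about 140% in these data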
hgDAF12 agonist = agonists of H. glycines DAF-12 nuclear receptor; activation, % at 6.8 µM; HEK293 GAL4-hgDAF12 UAS-luciferase reporter, agonist luminescence; normalized to butyrate control; 1.8% of 370,000 active; AID 687014;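 active = activation above a cutoff set at the mean of all screened compounds plus 3 SD, cut at about 10% in these data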;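 also: 0% = DMSO wells and 100% = sodium butyrate wells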
NF-kB neuron act = raises NF-kB expression in human neuronal cells; NF-kB reporter expression; hits give high values; fold change at 12.5 µM; 1.6% of 190,000 active; AID 1239; in the data active = fold change above about 3.3
ssDAF12 agonist = activators of S. stercoralis DAF-12 nuclear receptor; HEK293 ssDAF-12/GRIP1 lit1-tk-luc reporter, luminescence; % of 3 µM dafachronic acid response; activation, % at 6.8 µM; 1% of 370,000 active; AID 652126;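 active = activation above the mean over all tested compounds plus 3 SD, cut at about 0.9% in these data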;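 also: 0% = DMSO-only wells and 100% = 3 µM delta7-dafachronic acid wells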
hcDAF-12 act = H. contortus DAF-12 activation, primary screen. HEK293 hcDAF-12 lit1-tk-luc reporter, luminescence; 0% DMSO, 100% Δ7-dafachronic acid. activation, % at 6.8 µM. 1.4% of 370,000 active. AID 652067;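 active = activation above the mean of all tested compounds plus 3 SD, cut at about 5.5% in these data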;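 also: 100% = response to 3 µM Δ7-dafachronic acid high control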
An asterisk follows results filed as active; . = no result given. Rows were chosen to be rich in hits. Some 3.4% of all compounds tested hit in one or more screens of this group.

SMILES | APP 5'UTR act | hgDAF12 agonist | NF-kB neuron act | ssDAF12 agonist | hcDAF-12 act
Cc1c(C(=O)Oc2ccc(-c3cnc4ccccc4n3)cc2)cccc1[N+](=O)[O-] | 72.7 | 0.7 | 1.68 | -0.1 | -1.4
CCc1ccc2nc3sc(C(=O)O)cc3cc2c1 | 12.8 | 6.8 | 1.82 | -0.9 | 6.1*
Cc1cc(N2C(=O)C(O)=C(C(=O)c3cc4ccccc4o3)C2c2cccs2)no1 (centres undefined) | . | 1.6 | . | 0.0 | 5.2
CCN(CC)c1c2c(nc3ncnn13)CCCC2 | . | -3.5 | . | -1.3 | 0.5
Cc1ccc2[nH]c(-c3cccc(F)c3)cc(=O)c2c1 | -93.2 | 1.5 | 3.79* | 0.5 | 4.8
O=C(N/N=C/c1cccs1)c1ccccn1 | 123.4 | 11.5* | 2.39 | 0.0 | 4.8
Cc1nc2ccc(NC(=O)c3cccs3)cc2s1 | . | 8.1 | . | 0.1 | 2.7
CCOc1ccc(N2C(=O)c3ccccc3C2=O)cc1 | -3.4 | -0.8 | 1.44 | -1.1 | 0.1
COCC(=O)Nc1ccccc1-c1ccccc1 | -12.2 | 11.4* | 1.34 | -0.8 | -1.8
CC(=O)C1=C(O)C(=O)N(CCc2c[nH]c3ccccc23)C1c1cccc(O)c1 (centres undefined) | 6.4 | 0.5 | 1.03 | 0.2 | 5.7*
COc1ccc(-c2nnc(-c3cccs3)o2)cc1OC | 115.6 | 12.0* | 2.79 | 0.0 | 1.0
CCOC(=O)c1[nH]c2ccccc2c1NC(=O)COC | 1.7 | 1.7 | 0.87 | -0.3 | 3.0
COc1ccccc1CCC[C@H](CCS(=O)(=O)C(C)C)CC1CCCCC1 | . | 4.7 | . | -1.4 | -1.8
C[C@@H]1COc2cc(Br)ccc2S(=O)(=O)N1Cc1cn(Cc2ccc(F)cc2)nn1 | . | 1.7 | . | -1.6 | -1.4
Cc1noc(C)c1C(=O)Nc1nc2ccc(Cl)cc2s1 | . | 2.6 | . | -0.3 | -0.6
Clc1cccc(CN2CCCCCC2)c1 | . | 0.6 | . | -1.4 | -2.3
Cc1ccc(NC(=O)c2ccccc2F)c(NC(=O)c2ccccc2F)c1 | . | 2.7 | . | -0.3 | 5.0
CCCCNC(=O)C[C@H]1C(=O)N(Cc2ccc(OC)cc2)C2=CCCCC[C@@]21C(=O)OC | . | -0.6 | . | -1.6 | -1.4
O=C1CCCc2nc3c(cc21)C(O)Oc1c-3ccc2ccccc12 (centres undefined) | 157.4* | 12.4* | 2.24 | -0.9 | 2.3
O=C(CSc1nnc(COc2ccccc2)n1-c1ccccc1)Nc1ccc2c(c1)OCO2 | . | 1.2 | . | -1.0 | -1.5
C/C(=N\Nc1cccc2cccnc12)c1ccc(C)cc1 | 136.7* | 5.2 | 4.24* | -0.3 | 3.1
O=C(CSc1nnc(-c2ccncc2)n1-c1ccc(Br)cc1)c1ccccc1 | . | 0.6 | . | -0.9 | -2.7
Cc1n[nH]c(C)c1S(=O)(=O)NCCc1ccccc1F | . | -3.3 | . | -2.1 | -1.4
COc1ccc2[nH]c3c(c2c1)CCN[C@]31C(=O)N(c2ccccc2)c2ccccc21 | . | 1.3 | . | -0.6 | -3.0
COc1ccc(Cc2c(-c3ccc(C)cc3)nc3c(C)cc(Br)cn23)c(C)c1 | . | 3.2 | . | 1.1* | 3.4
SMILES | APP 5'UTR act | hgDAF12 agonist | NF-kB neuron act | ssDAF12 agonist | hcDAF-12 act
CSc1ccc(/C=N/NC(=O)c2ccc(O)cc2)cc1 | 45.9 | 11.8* | 2.28 | -0.9 | 2.6
O=C(NCc1ccc(C(=O)NCC2CCCO2)cc1)c1cccc(Br)c1 (centres undefined) | . | -0.7 | . | -0.8 | -1.4
CCOC(=O)c1sc(NC(=O)c2ccco2)nc1C | . | -0.7 | 1.43 | -1.1 | 1.8
CCOc1ccc(OCCn2nnc3ccccc3c2=O)cc1 | 44.5 | 5.7 | 4.57* | -0.5 | 2.7
CC(C)c1ccc(N(C(=O)c2csnn2)C(C(=O)NC(C)(C)C)c2ccncc2)cc1 (centres undefined) | 39.5 | 16.7* | 1.65 | -0.3 | 6.3*
COc1ccc(/C=C/C(=O)N(C)C2CCCCC2)cc1Br | 29.2 | 5.5 | 1.42 | -1.4 | -1.3
COc1ccc2c(c1)S/C(=C\C(=O)c1ccncc1)N2C | 44.4 | 11.7* | 2.13 | -0.2 | 1.2
Cc1ncc(CO)c(/C=N/N=C/c2ccccc2O)c1O | 64.2 | -0.8 | 3.57* | -0.5 | 2.5
Cn1c(=O)c(C(=O)CN2CCCc3ccccc32)c(N)n(Cc2ccccc2)c1=O | 13.7 | 0.1 | 1.08 | 0.4 | 3.1
N#CC1=C(SCC(=O)c2ccccc2)NC2=C(C(=O)CCC2)C1c1ccco1 (centres undefined) | -68.4 | 12.6* | 2.44 | -0.6 | 2.3
COC(=O)CNC(=O)COC(=O)/C=C/c1ccccc1[N+](=O)[O-] | 29.7 | 2.7 | 0.8 | 2.0* | 3.6
COc1ccc(CN(CCN2CCOCC2)C(=O)c2cc(Cl)ccc2F)cc1OC | . | -1.4 | . | -0.8 | 0.5
C#CCNC(=O)C[C@H]1C(=O)N(CCCOC)C2=CCCCC[C@]21C(=O)OC | . | -2.6 | . | -0.9 | 0.8
O=C(CSc1ncccn1)NCc1cccc(Cl)c1 | 18.6 | 12.2* | 1.56 | -1.0 | 3.8
COc1cc(/C=C/[N+](=O)[O-])ccc1OCc1cccc(C(=O)O)c1 | -57.9 | . | 4.36* | . | .
Cc1cc(Cl)cc2c(N=Nc3ccccc3C(=O)O)c(O)[nH]c12 | . | -2.1 | . | -1.2 | -0.8
Cn1c(-c2cccs2)nc2ccccc21 | 48.4 | 11.4* | 1.42 | -0.2 | 2.4
COc1ccc(Nc2ncnc3c2oc2ccccc23)cc1 | 117.2 | 11.8* | 3.4* | -0.2 | 5.5
Cc1ccc(Sc2ccc(CO)cc2[N+](=O)[O-])cc1 | 3.1 | 2.6 | 1.17 | 11.0* | -2.0
Cc1ccc2cccc(NC(=S)NC(=O)c3ccccc3)c2n1 | 2.4 | 2.5 | 1.1 | 1.0* | 5.7*
S=C(Nc1cccc(Br)c1)OC1CCC12CCC(c1ccccc1)CC2 (centres undefined) | . | 7.6 | . | -0.5 | 1.6
CCOC(=O)c1cccc(NC(=O)CN(C)S(=O)(=O)c2ccc(F)cc2)c1 | . | -0.4 | . | -1.3 | -2.1
N/C(=N\OCc1ccccc1)c1nonc1N | 63.2 | 10.6* | 1.78 | -0.9 | 1.8
Oc1[nH]c2ccccc2c1/C=N/c1nccs1 | 34.4 | 6.1 | 1.3 | 0.6 | 5.7*
CCOC(=O)c1sc(NC(=O)CN2CCN(c3ccc(OC)cc3)CC2)nc1C | . | -1.7 | . | 1.8* | -2.6
COc1ccc2cc3cc(C(=O)N4CCN(c5ccccc5)CC4)oc3nc2c1 | 13.5 | -0.2 | 1.42 | -1.1 | -1.5
CC(/C=N/NC(=O)Cn1cnc2ccccc21)=C\c1ccccc1 | -10.6 | -3.2 | 0.78 | 8.4* | -3.3
Fc1ccc(-c2nc(-c3cccs3)no2)cc1 | . | 4.4 | . | -1.0 | 1.8
O=C(/C(=C\c1ccccc1)c1nc2ccccc2[nH]1)c1ccc(Cl)cc1 | 114.7 | 11.2* | 1.53 | -0.3 | 0.9
Cc1ccc(C)c(NC(=O)CNS(=O)(=O)c2ccc3[nH]c(=O)oc3c2)c1 | . | 0.7 | . | -1.3 | -0.2
